# Reference: PubChem BioAssay (NCI)
# The panel holds about 83,000 compounds, 20% with a hit somewhere; the sample as a whole holds those more often.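 Treatment: one concentration, 48 hours, 96-well format. Scoring: percent growth, with anything below 10 considered active.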 A number with no mark means an inactive call. Active and inactive are the calls of the source.
# Legend:
# Test in all cases: NCI-60 one-dose screen, 48 h (100 = growth as untreated, 0 = no growth, -100 = all killed)
# Settings in all cases: 10 µM unless noted
# MOLT-4 leukemia = test system: MOLT-4 leukemia
# SR leukemia = test system: SR leukemia
# RPMI-8226 leukemia = test system: RPMI-8226 leukemia
# OVCAR-8 ovarian = test system: OVCAR-8 ovarian
# OVCAR-5 ovarian = test system: OVCAR-5 ovarian
# OVCAR-4 ovarian = test system: OVCAR-4 ovarian
# SK-OV-3 ovarian = test system: SK-OV-3 ovarian
# IGROV1 ovarian = test system: IGROV1 ovarian
# OVCAR-3 ovarian = test system: OVCAR-3 ovarian
# HS 578T breast = test system: HS 578T breast
# NCI/ADR-RES ovarian = test system: NCI/ADR-RES ovarian
# T-47D breast = test system: T-47D breast
# BT-549 breast = test system: BT-549 breast
# MDA-MB-435 melanoma = test system: MDA-MB-435 melanoma
# SW-620 colon = test system: SW-620 colon
# MCF7 breast = test system: MCF7 breast
# HCT-116 colon = test system: HCT-116 colon
# HCC-2998 colon = test system: HCC-2998 colon
# KM12 colon = test system: KM12 colon
SMILES,growth (MOLT-4 leukemia),growth (SR leukemia),growth (RPMI-8226 leukemia),growth (OVCAR-8 ovarian),growth (OVCAR-5 ovarian),growth (OVCAR-4 ovarian),growth (SK-OV-3 ovarian),growth (IGROV1 ovarian),growth (OVCAR-3 ovarian),growth (HS 578T breast),growth (NCI/ADR-RES ovarian),growth (T-47D breast),growth (BT-549 breast),growth (MDA-MB-435 melanoma),growth (SW-620 colon),growth (MCF7 breast),growth (HCT-116 colon),growth (HCC-2998 colon),growth (KM12 colon)
CC(C)(C)C(=O)OCOP(=O)(OCOC(=O)C(C)(C)C)C1CCCN(O)C1=O (configuration not stated),3.92% (active),13.7%,-18% (active),5.69% (active),32.5%,11.2%,12.2%,-4.01% (active),4.08% (active),-8.85% (active),1.93% (active),8.21% (active),4.85% (active),36.6%,22.9%,0.807% (active),1.32% (active),5.6% (active),-3.46% (active)
COc1ccc(/C=C\c2cc(OC)c(OC)c(OC)c2)c(NS(=O)(=O)c2ccc(F)cc2)c1O,19.6%,19%,23.3%,22.5%,40.4%,29.3%,12.4%,28.3%,-37.8% (active),25.3%,2.13% (active),103%,24%,-34.9% (active),21.1%,9.22% (active),7.7% (active),14.9%,1.13% (active)
C/C(=C\c1ccn(-c2ccc(N)cc2C(F)(F)F)n1)[C@@H]1C[C@@H]2O[C@]2(C)CCC[C@H](C)[C@H](O)[C@@H](C)C(=O)C(C)(C)[C@@H](O)CC(=O)O1,9.23% (active),12.2%,5.57% (active),17.4%,24.1%,69.7%,0.896% (active),43.5%,12.5%,-10.7% (active),1.74% (active),39.1%,27%,-61.7% (active),23.9%,16.4%,12.1%,14.1%,11.4%
COc1ccc2c(c1)c(-c1nc(-c3c[nH]c4ncccc34)cs1)cn2CCCCN1CCCCC1,-60.3% (active),-57.6% (active),-43.6% (active),-67.6% (active),-15.7% (active),-13.3% (active),-61.5% (active),-62.1% (active),-71.4% (active),-23.3% (active),1.16% (active),-55.5% (active),69.2%,-92.7% (active),-71.9% (active),-74.9% (active),-98.9% (active),-9.73% (active),-62.9% (active)
O=C([O][Hg][c]1ccccc1)c1ccccc1,-27.5% (active),-7.13% (active),-36.7% (active),-29% (active),-82.3% (active),-1.64% (active),64.9%,-64% (active),-94.4% (active),12.9%,37.9%,-37.8% (active),-92.7% (active),-86.6% (active),-49.6% (active),-57.7% (active),-82.5% (active),51%,87.6%
CC[C@H](C)[C@H](NC(=O)NC(C)(C)C)C(=O)N(C)[C@H](C[C@@H](OC(C)=O)c1nc(C(=O)N[C@@H](Cc2ccccc2)C[C@H](C)C(=O)OC)cs1)C(C)C,17.4%,10.6%,-3.75% (active),18%,34.8%,36.2%,14.9%,24.5%,-16.8% (active),3.72% (active),23.3%,53.5%,-14.6% (active),-44.9% (active),20.5%,13.1%,1.01% (active),20%,13.8%
O=NNc1ccccn1,67.9%,66.7%,102%,80.3%,68%,90.8%,90%,86.1%,112%,89.7%,75.1%,97.3%,90%,111%,47.8%,71.4%,44.4%,86.7%,96.7%
O=C(Nc1ccc(Cl)cc1)Nc1nccs1,20.6%,27.3%,5.61% (active),24.9%,67.4%,81.1%,33.1%,33.6%,-26.6% (active),49.9%,8.57% (active),40.1%,44.1%,-49.4% (active),26.4%,15.2%,41.2%,69.5%,34.3%
